The text below walks through data of PubChem BioAssay (Tox21).

Results filed as inconclusive are left out. Entries that show only a call come without a potency. Active and inactive are the calls of the source. Calls come from the whole dose curve.

The target in this experiment is Acetylcholinesterase (Homo sapiens) (UniProt P22303). In words: Acetylcholinesterase (AChE) small molecule antagonists: fluorescence cell-based qHTS assay (AID 1347398). Note: nearly all actives have a fitted effect of over 50% in size. As to conditions: SH-SY5Y cells; Potency: AChE activity; outcome: AChE activity; series mostly up to 115 µM. From the text: National Center for Advancing Translational Sciences [NCATS]
Chain of Acetylcholinesterase (Homo sapiens) (P22303 whole entry, looked up): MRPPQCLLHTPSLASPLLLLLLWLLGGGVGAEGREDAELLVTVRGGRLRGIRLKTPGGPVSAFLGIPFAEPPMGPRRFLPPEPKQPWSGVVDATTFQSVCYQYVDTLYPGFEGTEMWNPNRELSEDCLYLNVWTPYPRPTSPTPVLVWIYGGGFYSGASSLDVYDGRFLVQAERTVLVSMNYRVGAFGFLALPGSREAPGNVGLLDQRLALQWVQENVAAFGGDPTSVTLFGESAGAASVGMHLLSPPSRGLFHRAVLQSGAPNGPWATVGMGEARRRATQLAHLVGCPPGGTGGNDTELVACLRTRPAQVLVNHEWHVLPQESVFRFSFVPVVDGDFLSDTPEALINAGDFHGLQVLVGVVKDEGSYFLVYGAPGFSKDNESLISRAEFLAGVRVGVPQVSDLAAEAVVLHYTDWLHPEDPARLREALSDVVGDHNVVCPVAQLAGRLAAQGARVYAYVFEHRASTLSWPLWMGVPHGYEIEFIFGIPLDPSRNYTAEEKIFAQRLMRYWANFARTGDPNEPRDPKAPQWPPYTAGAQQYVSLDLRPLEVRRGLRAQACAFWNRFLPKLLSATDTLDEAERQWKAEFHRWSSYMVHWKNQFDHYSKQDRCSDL
Division of Preclinical Innovation [DPI]
U.S. Environmental Protection Agency [EPA]
National Institutes of Environmental Health Sciences [NIEHS]
National Toxicology Program [NTP]
U.S. Food and Drug Administration [FDA]
Acetylcholinesterase (AChE) is the primary cholinesterase in the body that hydrolyzes a key neurotransmitter, acetylcholine. Inhibition of AChE activity can lead to neurotoxicity. Known inhibitors of AChE include organophosphorous pesticides (OP), chemical warfare agents, drugs, and various phytochemicals.
A homogenous cell-based assay using Amplitetrade mark Fluorimetric Acetylcholinesterase Assay Kit *Green Fluorescence* (AAT Bioquest, Sunnyvale, CA) was used to evaluate the chemicals in the Tox21 10K library that inhibit AChE activity. The assay uses Thiolite Green to quantify the thiocholine produced from the hydrolysis of acetylthiocholine by AChE from the SH-SY5Y cells. AChE can hydrolyze acetylthiocholine to create thiocholine. Thiolite Green is fluorescent when reacting with thiocholine. It has spectral properties similar to those of fluorescein. The fluorescence intensity of Thiolite Green is used to measure AChE activity. Its signal can be easily read by a fluorescence microplate reader at Ex/Em = 490/520 nm.
Tox21 Assay Protocol Summary:
For cell-based AChE assay, 2,000 SH-SY5Y cells in 4 uL/well were dispensed into black, clear-bottom 1536-well plates using a Multidrop Combi (Thermo Scientific) dispenser. The assay plates were incubated overnight at 37 C to allow cells to attach to the wells, followed by the transfer of 23 nL compound or DMSO (vehicle control) by a Pintool station (Wako Automation, CA). The plates were incubated for 30 min at 37 C and 5% CO2, followed by the addition of 4 uL of detection cocktail solution (ThioliteGreen, acetylthiocholine) into each well using Flying Reagent Dispenser (Beckman Coulter, CA) and then following 40 min incubation at room temperature. Fluorescent intensity (Ex/Em = 490/520 nm) was measured using an Envision plate reader (PerkinElmer, MA).
Turning to `CCCCOCCOC(=O)COc1nc(Cl)c(Cl)cc1Cl`, the Potency result was “inactive”. Still for that read-out and setting: the same measure for `O=C1C=CCCC1`: “inactive”; for `C[C@@H]1C[C@H]2[C@@H]3CCC4=CC(=O)C=C[C@]4(C)[C@@]3(Cl)[C@@H](O)C[C@]2(C)[C@@]1(OC(=O)c1ccco1)C(=O)CCl`: “inactive”. With `CCN(CC)CC(=O)OCC(=O)[C@@]1(O)CC[C@H]2[C@@H]3CCC4=CC(=O)CC[C@]4(C)[C@H]3[C@@H](O)C[C@@]21C`, the Potency result is “inactive”. Regarding `CCOC(=O)C(=O)c1csc(NC=O)n1`, the Potency entry was “inactive”.

In the case of `CCC(O)CO` (stereo not given), the Potency entry is “inactive”. Same read-out and setting: the result for `CC(C)(c1cc(Br)c(OCCO)c(Br)c1)c1cc(Br)c(OCCO)c(Br)c1` reads “inactive”; that for `OCCc1ccncc1`, “inactive”; that for `CC(=O)c1ccc2c(c1)CCCC2`, “inactive”. In the case of `O=C(O)c1cccnc1C(=O)O`, the Potency entry was “inactive”. The same measure, in the same setting: the result for `C=C(C)CCCC(C)CCO` (stereo not given) reads “inactive”; that for `O=C(O)/C=C(\CC(=O)O)C(=O)O`, “inactive”. In the case of `CCCCCCCCC(C)=O`, the Potency result is “inactive”. On the same count and under the same terms, the result for `c1ccc(-c2ccc(C(c3ccccc3)n3ccnc3)cc2)cc1` (stereo not given) reads “inactive”; that for `Nc1ccc(Oc2ccc(N)c(N)c2)cc1`, “inactive”; that for `CC(C)(C)c1cc(CCC(=O)OCCSCCOC(=O)CCc2cc(C(C)(C)C)c(O)c(C(C)(C)C)c2)cc(C(C)(C)C)c1O`, “inactive”. Same read-out and setting: the same measure for `c1cc2c3c(c1)ccc1cccc(c13)C2`: “inactive”; for `CCC1CCCCC1`: “inactive”; for `O=C(O)c1c2ccccc2cc2ccccc12`: “inactive”. On the same count and under the same terms, the same measure for `CC(C)c1ccc2oc3nc(N)c(C(=O)O)cc3c(=O)c2c1`: “inactive”; for `NCCCN1CCOCC1`: “inactive”.

Turning to `O=c1cc(-c2ccccc2)oc2ccc3ccccc3c12`, the Potency result is “inactive”. Still for that read-out and setting: the result for `CCCCNc1ccc(C(=O)OCCOCCOCCOCCOCCOCCOCCOCCOCCOC)cc1` reads “inactive”; that for `COc1ccnc(CS(=O)c2nc3cc(OC(F)F)ccc3[nH]2)c1OC` (stereo not given), “inactive”. As to `CN1CCN(CC(=O)N2c3ccccc3C(=O)Nc3cccnc32)CC1`, the activity change, negative = inhibition is 5.87% [at 10.5 µM] (inactive). On to `O=C1c2ccccc2C(=O)c2cc(Cl)ccc21`, for which the activity change, negative = inhibition was 0% [at 10.5 µM] (inactive). With `COc1cc(OC)nc(NC(=O)NS(=O)(=O)Nc2ccccc2C(=O)N(C)C)n1`, the Potency entry is “inactive”. Still for that read-out and setting: the same measure for `C=C(C)C(=O)OC`: “inactive”. Regarding `COC(=O)[C@]1(C)CCC[C@@]2(C)[C@H]1CC=C1C=C(C(C)C)CC[C@@H]12`, the Potency entry was “inactive”. For the molecule `CC(C)=C1CC[C@@H](C)CC1=O`, the Potency entry was “inactive”. Same read-out and setting: the result for `O=C(/C=C/c1ccc(O)c(O)c1)O[C@@H]1C[C@@](OC(=O)/C=C/c2ccc(O)c(O)c2)(C(=O)O)C[C@@H](O)[C@@H]1O` reads “inactive”; that for `C=Cc1ccc(C=C)cc1`, “inactive”. The same measure, in the same setting: the result for `Oc1cccc(O)c1O` reads “inactive”.

`CC(C)COC(=O)C(C)C`: the Potency entry was “inactive”.

With `Oc1ccc(Cl)cc1C1CCCC1`, the Potency result is “inactive”. Still for that read-out and setting: the result for `COP(=O)(O)OP(=O)(O)OC` reads “inactive”; that for `CC(C)CC(O)Cc1ccccc1` (stereo not given), “inactive”. Consider `Cc1cc(=O)c2c(O)c3c(O)cc(=O)c4c3c3c(cc(O)c1c23)C(C)(C)C=4O`, for which the activity change, negative = inhibition was 7.09% [at 23.8 µM] (inactive). As to `O=C(O)c1cccc(C(=O)O)c1C(=O)O`, the Potency entry was “inactive”. Still for that read-out and setting: the same measure for `COC(=O)c1ccc(I)cc1S(=O)(=O)NC(=O)Nc1nc(C)nc(OC)n1`: “inactive”.
